Experimental data: the supplement of paper PMC6555819

Key:
Experiment in all cases: PBM binding z-score (relative to random genomic background probes); higher = stronger binding; sequences stand for … in GC…GCGATTGACAGCGTAGAATGAAGG
[1] = tested on: RARb homodimer (NR concentration 270 nM)
Outline: (§1)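 Antibodies against each partner of ligand-free nuclear receptor dimers (one per run) detected binding on custom Agilent 4×180K protein-binding microarrays after 1 h incubation. The double-stranded probes had 34-nt variable regions carrying direct-repeat seeds, single-nucleotide variants, half-site ablations and random human genomic background sequences. Binding z-scores, from regression-normalized fluorescence, use the random background probes as reference.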

[2] = tested on: RARg:RXRa (NR concentration 270 nM, RXRa partner concentration 90 nM)
Outline: as §1

[3] = tested on: RARg homodimer (NR concentration 270 nM)
Outline: as §1

[4] = tested on: RXRa DBDmut IVT, anti-RXR (DBD mutation: RXRa K156A/R161A, NR concentration 90 nM)
Outline: as §1

[5] = tested on: RXRa homodimer (NR concentration 180 nM)
Outline: as §1

[6] = tested on: THRa:RXRa (NR concentration 90 nM, RXRa partner concentration 90 nM)
Outline: as §1

[7] = tested on: THRa homodimer (NR concentration 90 nM)
Outline: as §1

[8] = tested on: VDR:RXRa (NR concentration 270 nM, RXRa partner concentration 90 nM)
Outline: as §1

[9] = tested on: VDR homodimer (NR concentration 270 nM)
Outline: as §1

Sequence	PBM binding z-score [1]	PBM binding z-score [2]	PBM binding z-score [3]	PBM binding z-score [4]	PBM binding z-score [5]	PBM binding z-score [6]	PBM binding z-score [7]	PBM binding z-score [8]	PBM binding z-score [9]
TATACAGGGTCAAAGGCCAGATTACGAATGTCGA	3.49	5.72	4.99	3.29	6.99	3.6	0.972	4.85	2.54
CCGAGTGGGGCATAAGGTTACCATAAGCCAGCCC	1.32	1.46	0.809	-0.545	1.22	2.01	1.09	0.143	0.036
AGTCAAAGTTCATCTAGGTAACGTACGATATGCT	3.93	5.49	5.82	4.69	4.69	3.28	0.448	5.15	5.04
ACAGACAGGTCATGAAGGTAACTCAGGCTATCAT	3.05	4.63	4.19	1.69	4.56	3.12	0.575	4.55	1.23
GATACAGGGTCAGCTAGAGGCCAGAGCATGGAAA	3.06	6.77	4.51	1.31	4.26	3.01	0.132	3.04	0.805
CGTCCAAGGTCAGCAGGTCAGTGGAAGCGACGTG	5.03	6.2	6.72	2.48	4.81	3.96	2.37	3.82	1.6
ATCTCTAGGTAAGACTGAGTTCAGTGAAGAACGC	1.05	0.569	0.377	1.38	0.265	1.25	0.797	2.75	3.47
ACTAGCAGGCCAAGGGTCACCCAAGATTAGTCCG	3.96	4.79	4.32	0.27	4.91	3	0.576	3.3	0.895
CCTACTGGGCCAAAAAGGTGATTGATGCCGATAA	0.483	0.0442	0.047	-0.635	-0.0112	0.0456	-0.353	-0.0906	-0.114
CCTACTGGGCCAAGGGTCATTGATTCCAATGCTC	3.11	3.67	3.31	-0.197	3.75	2.11	0.000297	3.45	1.68
TCTTGTATATCAAAGGTTAAGAAAGCCGAAGCCT	1.82	1.98	1.32	0.935	2.92	1.58	0.181	1.91	0.26
TCTGCTAGGTCAGTTGGTGAGCTAACGAGCTGCC	1.93	2.27	3.76	0.367	0.541	1.04	-0.41	-0.377	-0.739
CGTCCAAGGTCAGAGAGGGCAGTGAATGCCGAGT	4.41	4.86	5.33	3.24	3.8	3.96	1.86	6.5	3.51
